In PubChem BioAssay AID376 (PDSP, 2006):
About 250 (12%) of roughly 2,000 compounds were called active. No stated cut-off is given here; in the data, active means hERG blockade below about -20% or above about 20%; inactive means in between. The entries come from a sample that favours actives as a whole.

Each molecule was assayed against Voltage-gated inwardly rectifying potassium channel KCNH2 (Homo sapiens) (UniProt Q12809) (assay: KCNH2 potassium channel function modulators, cell-based (AID 376;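 further: 0% = buffer alone and 100% = reference blocker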)). Conditions: hERG-expressing cells, channel activity single-concentration screen; concentration not given here.
Voltage-gated inwardly rectifying potassium channel KCNH2 (Homo sapiens), sequence (Q12809 whole entry, looked up): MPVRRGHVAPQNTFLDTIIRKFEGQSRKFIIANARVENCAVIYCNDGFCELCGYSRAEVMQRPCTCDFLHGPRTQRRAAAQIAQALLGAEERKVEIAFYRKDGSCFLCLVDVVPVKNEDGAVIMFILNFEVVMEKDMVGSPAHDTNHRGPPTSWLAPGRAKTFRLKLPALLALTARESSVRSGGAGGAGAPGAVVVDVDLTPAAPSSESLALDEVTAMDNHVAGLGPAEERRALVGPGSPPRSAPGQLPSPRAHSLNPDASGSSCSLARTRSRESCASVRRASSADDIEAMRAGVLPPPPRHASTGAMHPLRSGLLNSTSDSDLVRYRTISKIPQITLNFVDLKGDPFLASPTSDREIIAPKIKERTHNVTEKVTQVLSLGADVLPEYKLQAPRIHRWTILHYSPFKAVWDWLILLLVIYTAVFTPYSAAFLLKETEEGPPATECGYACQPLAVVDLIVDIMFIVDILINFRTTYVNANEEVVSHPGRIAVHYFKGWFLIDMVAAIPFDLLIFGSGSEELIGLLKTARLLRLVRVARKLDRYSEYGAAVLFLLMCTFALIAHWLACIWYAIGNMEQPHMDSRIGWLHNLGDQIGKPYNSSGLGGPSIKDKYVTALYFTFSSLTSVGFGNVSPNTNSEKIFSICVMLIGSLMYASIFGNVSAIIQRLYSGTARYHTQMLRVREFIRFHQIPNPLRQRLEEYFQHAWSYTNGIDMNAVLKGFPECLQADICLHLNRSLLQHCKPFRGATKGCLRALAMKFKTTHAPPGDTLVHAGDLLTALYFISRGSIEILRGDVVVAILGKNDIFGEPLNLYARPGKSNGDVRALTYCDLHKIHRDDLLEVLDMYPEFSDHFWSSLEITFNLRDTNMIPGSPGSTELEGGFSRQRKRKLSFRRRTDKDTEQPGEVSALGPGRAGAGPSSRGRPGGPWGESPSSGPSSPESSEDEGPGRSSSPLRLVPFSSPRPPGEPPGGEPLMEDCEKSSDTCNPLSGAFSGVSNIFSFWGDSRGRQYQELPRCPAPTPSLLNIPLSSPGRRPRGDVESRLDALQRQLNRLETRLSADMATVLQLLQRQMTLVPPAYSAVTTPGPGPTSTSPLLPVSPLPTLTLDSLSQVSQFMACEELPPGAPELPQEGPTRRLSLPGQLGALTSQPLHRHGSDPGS

Row | Compound | hERG blockade
1 | CC1(C)SC2C(C(=O)O)N=C(Cc3ccccc3)N2C1C(=O)O (stereo not drawn) | 4.53% (inactive)
2 | CC(C)(N)C(=O)NC1C(=O)N2C1SC(C)(C)C2C(=O)O (stereo not drawn) | -3.34% (inactive)
3 | O=C1c2ccccc2C(=O)c2c(NC(=O)c3ccc4c5c(ncnc35)-c3ccccc3C4=O)cccc21 | 6.48% (inactive)
4 | NC(N)=NNC(=O)C(=O)O | -3.63% (inactive)
5 | CCC(Nc1ncnc2nc[nH]c12)C(=O)O (stereo not drawn) | -0.207% (inactive)
6 | Oc1ccc2ccccc2c1Cc1c(O)ccc2ccccc12 | 8.8% (inactive)
7 | CC(C)=CCc1c2c(c3occ(-c4ccc(O)c(O)c4)c(=O)c3c1O)C=CC(C)(C)O2 | 6.29% (inactive)
8 | O=C(O)CSc1nc2ccccc2[nH]1 | -15.3% (inactive)
9 | O=S(=O)(c1cccc(C(F)(F)F)c1)N1c2ccccc2-n2cccc2C1c1cccnc1 (stereo not drawn) | 18% (inactive)
10 | Nc1nc(N)c(-c2cccc(C(F)(F)F)c2)c(Cc2cccc(C(F)(F)F)c2)n1 | 11% (inactive)
11 | Nc1ccn(C2OC(CO)C3[O][Sn]([c]4ccccc4)([c]4ccccc4)[O]C32)c(=O)n1 (stereo not drawn) | 9.47% (inactive)
12 | O=C1CSC(=S)N1N=Cc1ccc(Cl)c([N+](=O)[O-])c1 | 8.8% (inactive)
13 | CC1(c2ccccc2)OC2CC3C4CCC5=CC(=O)C=CC5(C)C4(F)C(O)CC3(C)C2(C(=O)CO)O1 (stereo not drawn) | 6.41% (inactive)
14 | C[N+](C)(C)CC(=O)NN=Cc1ccncc1 | -9.76% (inactive)
15 | NC(Cc1cccc([N+](=O)[O-])c1)C(=O)O (stereo not drawn) | 7.25% (inactive)
16 | O=C(CSc1nc2ccccc2s1)c1sc2sc3ccccc3[n+]2c1O | 1.71% (inactive)
17 | O=C(O)C1C2OC(C(Br)C2Br)C1C(=O)O (stereo not drawn) | -2.82% (inactive)
18 | CN(C)CCCN1CCC2(CCC(C(C)(C)C)CC2)CC1 | 11.2% (inactive)
19 | S=C(Nc1ccc2cn[nH]c2c1)Nc1ccc2cn[nH]c2c1 | -19.3% (inactive)
20 | Cc1ccc(S(=O)(=O)NC(CO)C(=O)O)cc1 (stereo not drawn) | 23.3% (active)
21 | Cc1ccc(N=Nc2ccc(N)cc2C)c(S(N)(=O)=O)c1 | 23.9% (active)
22 | Nc1ccc(S(=O)(=O)Nc2cnc3ccccc3n2)cc1 | 8% (inactive)
23 | c1cncc(CNCc2cccnc2)c1 | 5.77% (inactive)
24 | O=C1C=CC(=Nc2cccc3c(N=C4C=CC(=O)O4)cccc23)O1 | -12% (inactive)
25 | N#CC(N=Nc1ccccc1C(=O)O)C(N)=O (stereo not drawn) | -0.342% (inactive)

Row | Compound | hERG blockade
26 | Nc1[nH]c(=O)nc2c1ncn2C1OC(CO)C(O)C1O (stereo not drawn) | -9.03% (inactive)
27 | Nc1cccc2nsnc12 | -4.23% (inactive)
28 | OCCCNCc1ccncc1 | -7.86% (inactive)
29 | CC(C)COC(c1ccc2c(c1)OCO2)C(C)Br (stereo not drawn) | 0.642% (inactive)
30 | c1ccc(CCN2CCN=C2Cc2ccccc2)cc1 | 11.4% (inactive)
31 | Cc1cccc2c1Oc1ccccc1C2NC(=O)c1ccc([N+](=O)[O-])cc1 (stereo not drawn) | 32.2% (active)
32 | CCOC(=O)Nc1nc(-c2ccccc2)c(C)s1 | 18.9% (inactive)
33 | CN(C)Cc1nsc(N(C)C)n1 | 2.33% (inactive)
34 | O=C(O)CN(CC(=O)O)c1ccccc1 | -27.7% (active)
35 | OC1COC(OCc2ccccc2)C(O)C1O (stereo not drawn) | -4.05% (inactive)
36 | NC(CSCc1ccc(I)cc1)C(=O)O (stereo not drawn) | 8.02% (inactive)
37 | CSC12C(=O)CC3(C)C(CCC3(O)C(=O)CO)C1CCC1=CC(=O)CCC12C (stereo not drawn) | 3.28% (inactive)
38 | CC(C)(C)C1CCC2(CC1)CCN(CCCN1CCOCC1)CC2 | 36.7% (active)
39 | CCOc1ccc2c(ccc(C=Cc3cc(C)c4cccnc4c3O)[n+]2C)c1 | 37% (active)
40 | NC(=O)NOCC1NC(=O)NC1=O (stereo not drawn) | -12% (inactive)
41 | O=C(O)CC(Cc1ccc2c(c1)OCO2)C(=O)O (stereo not drawn) | 6.12% (inactive)
42 | CCC1=C(CC2NCCc3ccccc32)CC2c3cc(OC)c(OC)cc3CCN2C1 (stereo not drawn) | 47.5% (active)
43 | Cc1ccc(C(C#N)=Cc2cccc([N+](=O)[O-])c2)cc1 | 11.7% (inactive)
44 | CCOC(=O)Cn1c(C(F)(F)F)nc2nc(Cl)c(Cl)nc21 | 13.4% (inactive)
45 | CC1(C)C2CCC1(C)C(OC(=O)C=Cc1ccccc1)C2 (stereo not drawn) | -7.8% (inactive)
46 | Nc1ccc(S(=O)(=O)c2ccc(NC(=O)c3cccnc3)cc2)cc1 | 12.7% (inactive)
47 | CS(=O)(=O)Nc1ccc(Nc2c3ccccc3nc3ccccc23)cc1 | 30.8% (active)
48 | CC(=NS(=O)(=O)c1ccc(Cl)c(Cl)c1)OCC(C)(C)C | 21.3% (active)
49 | CC1NCCC(CC(=O)O)C1CC(=O)O (stereo not drawn) | -10.6% (inactive)
50 | CC1CCC(O)(C(C)(C(=O)O)c2ccccc2)CC1 (stereo not drawn) | 5.36% (inactive)

Row | Compound | hERG blockade
51 | CN(C)CCCn1c2ccccc2c2cnccc21 | 90.4% (active)
52 | Nc1nc(SCc2ccccc2Cl)cc(C(=O)O)n1 | -7.45% (inactive)
53 | Clc1ccccc1NN(Cc1ccncc1)c1ccccc1Cl | 9.21% (inactive)
54 | CNc1ncnc(Sc2nc(N)nc3nc[nH]c23)c1[N+](=O)[O-] | -10.6% (inactive)
55 | CCOP1(=O)OCC2OC(n3cnc4c(N)ncnc43)C(O)C2O1 (stereo not drawn) | 5.38% (inactive)
56 | COC(=O)C1(C)CCC(c2ccc(C)cc2)=C(CC(=O)O)C1 (stereo not drawn) | -13.4% (inactive)
57 | CCC12CCCN3CCc4c(n(c5ccccc45)C(=O)C1)C32 (stereo not drawn) | 37.7% (active)
58 | N=C(N)SC(c1ccccc1)c1ccccc1 | 22.5% (active)
59 | O=C(O)c1ccc(SSc2ccc(C(=O)O)cn2)nc1 | -6.71% (inactive)
60 | O=C(c1no[n+]([O-])c1C(=O)c1csc2ccccc12)c1csc2ccccc12 | 18.4% (inactive)
61 | NS(=O)(=O)c1ccc(N=Nc2ccc[nH]c2=O)cc1 | 16% (inactive)
62 | Nc1nc(-c2cc(-c3cccc4ccccc34)nc(N)n2)cc(-c2cccc3ccccc23)n1 | 3.59% (inactive)
63 | O=c1[nH]c(SCc2c(Cl)c(Cl)c(Cl)c(Cl)c2Cl)nc(=S)[nH]1 | -9.32% (inactive)
64 | N=Nc1c(OC(=O)Nc2cccc(Cl)c2)[nH]c2ccccc12 | 1.43% (inactive)
65 | CN(CC(=O)O)CC(=O)O | 9.14% (inactive)
66 | CN(CC(=O)O)Cc1c[nH]c2ccccc12 | -21% (active)
67 | O=C(O)C1C(C(=O)Nc2ccc3c(c2)Cc2ccccc2-3)C2(Cl)C(Cl)=C(Cl)C1(Cl)C2(Cl)Cl (stereo not drawn) | 10.6% (inactive)
68 | CN(C)c1ncnc2c1ncn2CCn1cnc2c(N(C)C)ncnc21 | -12.5% (inactive)
69 | CC(C)C(C(=O)O)N1C(=O)c2ccccc2C1=O (stereo not drawn) | 5.91% (inactive)
70 | COc1ccc2c(=O)cc(-c3ccncc3)oc2c1OC | 72.1% (active)
71 | O=C(O)C1CCN(Cc2oc(CO)cc(=O)c2O)C1 (stereo not drawn) | 3.01% (inactive)
72 | Cc1cc(C(=O)CSC(=S)SC(C)(C)C)ccc1Cl | 8.12% (inactive)
73 | O=C(O)C1C2CCC(O2)C1C(=O)Nc1cccc2cccnc12 (stereo not drawn) | -5.21% (inactive)
74 | OCC1CCCC(n2cnc3c(=S)nc[nH]c32)O1 (stereo not drawn) | -13.5% (inactive)
75 | O=C(O)c1cncc(C(=O)O)c1 | 3.7% (inactive)

Row | Compound | hERG blockade
76 | CC(C)(C)c1c2c(c(C(C)(C)C)c3c1OCN(Cc1ccccc1)C3)OCN(Cc1ccccc1)C2 | 23.8% (active)
77 | NC(CCc1ccccc1)(C(=O)O)c1ccccc1 (stereo not drawn) | -9.5% (inactive)
78 | O=C1c2ccccc2-c2ccc(N(Cc3ccc(Br)cc3)Cc3ccc(Br)cc3)cc21 | 15.9% (inactive)
79 | O=C(O)CC(=Cc1ccccc1)C(=O)O | -18.3% (inactive)
80 | CN1CCc2ccccc2C1Cc1ccccc1NC(=O)c1sc2ccccc2c1Cl (stereo not drawn) | 23.1% (active)
81 | CN(C)CCn1c(CO)nc2c1c(=O)n(C)c(=O)n2C | -1.57% (inactive)
82 | N=Nc1c(OC(=O)Nc2ccccc2)[nH]c2ccccc12 | 18.5% (inactive)
83 | O=C(CSc1ncnc2nc[nH]c12)c1ccccc1 | -4.94% (inactive)
84 | CS(=O)(=O)c1ccc(C=NNC(N)=S)cc1 | -0.277% (inactive)
85 | Nc1ncnc2nn(C3OC(CO)C(O)C3O)nc12 (stereo not drawn) | 13.3% (inactive)
86 | CC(C)C(=O)Cc1ccc2ccccc2n1 | -1.76% (inactive)
87 | Ic1ccc2c(c1)N(c1ccccc1)c1cc(Nc3ccc4nc5ccc(I)cc5[n+](-c5ccccc5)c4c3)ccc1N2 | 30.3% (active)
88 | CCN1CCC(O)(C(C(=O)O)c2ccccc2)CC1 (stereo not drawn) | 4.76% (inactive)
89 | CN(C)CC1CCC2=C(C1=O)C(c1ccc(Cl)c(Cl)c1)C1=C(CCC(CN(C)C)C1=O)O2 (stereo not drawn) | 24.7% (active)
90 | Cc1c2cc[n+](CCN3CCCCC3)cc2c(C)c2c1[nH]c1ccc(O)cc12 | 26.1% (active)
91 | Cc1sc2ccccc2[n+]1CCC(=O)O | -12.2% (inactive)
92 | O=C1c2ccccc2-c2ccc(N=[N+]([O-])c3ccc4c(c3)C(=O)c3ccccc3-4)cc21 | -2.94% (inactive)
93 | N=c1nc(N)nc(N)n1-c1ccc(S(N)(=O)=O)cc1 | -2.11% (inactive)
94 | Nc1[nH]c(=S)[nH]c(=O)c1N=Nc1c(Br)cc(S(N)(=O)=O)cc1Br | 6.92% (inactive)
95 | Cc1n[nH]c2ccccc2c1=O | -1.27% (inactive)
96 | CC1=NN(C(=O)c2ccncc2)C(=O)C1N=Nc1ccc2ccccc2c1 (stereo not drawn) | 21.5% (active)
97 | Nc1ccc2[nH]cc(CCC(=O)O)c2c1 | 1.56% (inactive)
98 | CC1=NC(C)(COC(=O)C2(C)NC(C)(CO)CO2)COC1=O (stereo not drawn) | -5.89% (inactive)
